Screening data (PubChem)
DT40 TDP1 CPT = qHTS for Inhibitors of human tyrosyl-DNA phosphodiesterase 1 (TDP1): qHTS in cells in presence of CPT | chicken DT40 Tdp1-/-;hTDP1 cells + 20 nM CPT, ATP luminescence, 48 h | Potency, µM (top dose mostly 46.2 µM), for inactives: at the highest dose activity change, negative = growth inhibition, hits mostly inhibitors | 420,000 tested, 12% active | AID 686979, 2013; also: potency is read from the fitted curve at half-maximal effect; % is scaled to controls: 0 for no effect and ±100 for the full control effect; nearly all actives have a fitted effect of over 55% in size
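Chicken DT40 Tdp1-/- cells stably complemented with human TDP1 were seeded at 400 cells/well in medium containing 20 nM camptothecin, exposed to pin-transferred compounds, and grown at 37 °C for at least 48 hr. Viability was read as ATP luminescence.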
TDP1 block = qHTS Assay for Inhibitors of Tyrosyl-DNA Phosphodiesterase (TDP1); Tyrosyl-DNA phosphodiesterase 1 (Homo sapiens), Q9NUW8; recombinant TDP1, AlphaScreen DNA substrate cleavage; Potency, µM (highest dose often 130 µM), for inactives: top-dose activity change, negative = inhibition, hits mostly inhibitors; 350,000 tested, 0.28% active; also: potency is read from the fitted curve at half-maximal effect; % is scaled to controls: 0 for no effect and ±100 for the full control effect; nearly all actives have a fitted effect of over 40% in size
Target sequence (Q9NUW8 whole entry, looked up): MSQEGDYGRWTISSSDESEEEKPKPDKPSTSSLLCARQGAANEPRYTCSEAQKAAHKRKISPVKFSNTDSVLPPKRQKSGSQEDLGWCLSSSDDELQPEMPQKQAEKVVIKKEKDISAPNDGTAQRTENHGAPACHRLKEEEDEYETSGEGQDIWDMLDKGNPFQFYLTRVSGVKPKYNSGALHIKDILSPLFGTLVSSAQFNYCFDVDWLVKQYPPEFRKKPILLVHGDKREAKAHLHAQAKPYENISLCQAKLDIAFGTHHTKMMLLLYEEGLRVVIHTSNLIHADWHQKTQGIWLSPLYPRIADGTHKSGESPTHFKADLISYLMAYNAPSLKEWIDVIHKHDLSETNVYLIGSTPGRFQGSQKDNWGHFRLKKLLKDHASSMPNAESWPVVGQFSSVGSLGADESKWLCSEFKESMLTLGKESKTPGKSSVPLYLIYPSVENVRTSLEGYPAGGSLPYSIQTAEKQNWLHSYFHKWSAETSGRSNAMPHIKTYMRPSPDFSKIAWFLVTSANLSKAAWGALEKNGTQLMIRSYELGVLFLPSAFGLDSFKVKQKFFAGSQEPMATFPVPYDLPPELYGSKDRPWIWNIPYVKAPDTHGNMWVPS
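Recombinant human Tdp1 (E. coli-expressed, 1 nM final) preincubated with compounds 15 min at room temperature, then 5'-biotin/3'-phosphotyrosine-FITC DNA substrate (15 nM final) added for 5 min. AlphaScreen beads (10 ug/ml final) added 10 min; cleavage lowers signal.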
TGFb inhibitor = qHTS for Inhibitors of TGF-b; HepG2 CAGA-GFP TGF-b/SMAD3 reporter, GFP fluorescence, 18 h; TGF-beta stimulated, 500 pg/mL final; Potency, µM (series often up to 46.1 µM), without a hit: at the highest dose activity, negative = inhibition, actives largely listed as inhibitors; 410,000 tested, 1.2% active; AID 588855, 2011; also: potency is read from the fitted curve at half-maximal effect; % is scaled to controls: 0 for no effect and ±100 for the full control effect; nearly all actives have a fitted effect of over 65% in size
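Inhibition of TGF-beta-driven CAGA-GFP reporter expression in HEPG2 cells is measured by cellular GFP fluorescence after 18 h stimulation with 500 pg/mL recombinant TGF-beta in 1% FBS medium at 37 degrees C.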
TDP1 cell noCPT = qHTS for Inhibitors of human tyrosyl-DNA phosphodiesterase 1 (TDP1): qHTS in cells in absence of CPT. DT40 Tdp1-/- hTDP1 cells, no CPT, ATP luminescence, 48 h. Potency, µM (series often up to 46.2 µM), for the others: at the top dose activity change, negative = growth inhibition, most hits filed as inhibitors. 420,000 tested, 15% active; also: potency is read from the fitted curve at half-maximal effect; % is scaled to controls: 0 for no effect and ±100 for the full control effect; nearly all actives have a fitted effect of over 55% in size
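No-CPT arm: Tdp1-/-;hTDP1 DT40 cells (400/well) plus compounds, incubated ≥48 hr at 37 °C. Readout CellTiter-Glo luminescence.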
HepG2 tox = qHTS for Inhibitors of TGF-b: Cytotox Counterscreen. HepG2 CAGA-GFP viability, ATP luminescence, 18 h. Potency, µM (doses to about 46.1 µM), inactives show at the top dose activity change, negative = cytotoxicity, actives largely listed as cytotoxic. 410,000 tested, 0.76% active; also: potency is read from the fitted curve at half-maximal effect
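HepG2 CAGA-GFP cells (1000/well, DMEM with 1% FBS) received compound, then TGF-beta at 500 pg/mL final, and were incubated 18 hours at 37 degrees C. Viability was read by CellTiter-Glo luminescence. Media-only wells were set as complete cell-killing and DMSO as no toxicity.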
IL-1B inflam inh = qHTS for Inhibitors of Inflammasome Signaling: IL-1-beta AlphaLISA Primary Screen | THP-1 LPS/ATP IL-1B secretion, AlphaLISA, 16 h; active compounds read low | activity change, % at 57.5 µM | 360,000 tested, 4.7% active; in the data active = activity change below about -50%; inconclusive = mostly about -30% to -49%; also: % is scaled to controls: 0 for no effect and ±100 for the full control effect
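Secreted IL-1B measured by AlphaLISA bead assay after 16 h compound exposure of THP-1 cells; compounds (final up to 57.5 uM) added 1 h before LPS (250 ng/mL) and ATP (1.25 mM) stimulation; lower signal means less secretion.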
* marks the source's active call; other numbers are inactive results; ? = inconclusive; . = no result given; ! = a repeat was not active; [ ] = another dose, or the depositor's remark. Compounds with a hit are over-represented: about 19% of the library has one in this group of screens. Unless noted, calls follow the shape of the dose curve; as a rule, active = well fitted curve in the direction sought with a large enough effect; inconclusive = small, poorly fitted or top-dose-only effect, or another doubt; inactive = no such curve, though single readings can be large; an effect the other way counts as inactive or inconclusive.

SMILES | DT40 TDP1 CPT | TDP1 block | TGFb inhibitor | TDP1 cell noCPT | HepG2 tox | IL-1B inflam inh
CC1CCN(C(=O)C(C)Sc2nc(-c3ccccc3)cc(C(F)(F)F)n2)CC1 (stereo not drawn) | 25.9µM* | -4.2% | 15.8µM*! | 29.1µM* | 4.1% | -29.1
CCOC(=O)C(=CNc1ccc(-c2ccco2)c(Cl)c1)C(=O)OCC | 20.6µM* | 0.0% | ? | 16.4µM* | -42.7% | -11.9
CSc1ccc(CN2CCCC(CNC(=O)c3ccc(F)cc3)C2)cc1 (stereo not drawn) | 8.1% | -2.7% | -26.0% | 10.3% | -14.9% | -15.0
CCCCNC(=O)CCC(=O)Nc1ccc2nc(N3CCN(C)CC3)cc(C)c2c1 | -1.8% | 2.6% | -11.3% | -2.5% | -18.8% | 22.2
Cc1ccc(S(=O)(=O)n2ccc3c(OCCOCCSCC(NC(=O)OC(C)(C)C)C(=O)O)cccc32)cc1 (stereo not drawn) | -0.9% | . | ? | ? | -18.6% | 41.7
CCN1C(=O)[C@H]2[C@@H](c3ccc(OC)cc3)N[C@]3(CCCN(Cc4ccc(Br)cc4)C3=O)[C@H]2C1=O | -8.2% | . | 3.8% | 25.9µM* | 5.0% | 32.6
COC(=O)C1=C(C)N(c2ccc(OC)cc2)C(C)=C(C(=O)OC)C1c1ccc(OC)cc1 | 8.2µM* | . | -8.9% | 16.4µM* | 18.7% | -2.1
COc1ccccc1P(=O)(Cc1ccccc1[N+](=O)[O-])c1ccccc1 (stereo not drawn) | ? | . | -10.4% | 14.6µM* | -18.0% | -9.9
Cc1ccc(-n2ncc3c(NCc4cccnc4)ncnc32)c(C)c1 | 16.4µM* | -2.6% | -26.1% | 5.17µM* | -17.4% | -13.4
Cc1ccc(/C=C/c2onc(C)c2S(=O)(=O)N2CCC(C(=O)N3CCOc4ccc(C)cc43)CC2)cc1 | ? | 3.0% | -26.8% | ? | 0.2% | .
CC(C)(C)OC(=O)N/N=C\c1ccc([N+](=O)[O-])s1 | -1.3% | 6.1% | -20.1% | ? | -13.3% | -18.7
CN(CC(=O)Nc1cccc(F)c1)C(=O)c1cc([N+](=O)[O-])ccc1N1CCCCC1 | ? | 0.4% | -18.2% | 29.1µM* | 0.0% | 14.9
Cc1c(C(=O)N2CCCCC2)c(S(=O)(=O)N2CCC(C)CC2)c(C)n1C | ? | 6.1% | -2.5% | -20.6% | -0.2% | -15.0
CCOc1cc(C2c3c(oc4ccccc4c3=O)C(=O)N2Cc2ccccc2Cl)ccc1O (stereo not drawn) | ? | -2.1% | 11.7% | ? | -0.8% | .
FC(F)(F)c1cnc(NNC(=S)Nc2ccccc2Cl)c(Cl)c1 | ? | 8.2% | 7.08µM* | 18.4µM* | -48.8% | -51.8*
Cc1ccc(NC(=O)CSc2nc3ccccc3nc2Cc2ccccc2F)cc1F | 17.4% | 2.9% | 0.4% | 1.3% | -2.1% | .
CC(C)c1nc(=S)c2ccccc2[nH]1 | ? | 7.0% | -7.5% | 18.4µM* | 2.6% | 13.1
Cc1ccc(Cn2cc(CCC(=O)NC3CCC(C)CC3)c3ccccc32)cc1 (stereo not drawn) | ? | 5.1% | ? | 13µM* | -33.5% | .
COc1cc([N+](=O)[O-])ccc1NC(=O)N1CCC2(CC1)Nc1cc(F)ccc1-n1cccc12 | ? | 5.4% | 6.7% | ? | 11.4% | .
CCOC(=O)c1oc2cccc(O)c2c1CN1CCOCC1 | -23.3% | 0.0% | 2.4% | -27.9% | -22.7% | 24.2
COc1ccccc1OCC(=O)Nc1c(C(=O)c2ccc(F)cc2)oc2ccccc12 | . | 1.1% | 3.1% | . | -7.2% | .
CC1Cc2ccccc2N1S(=O)(=O)c1cccc(C(=O)N2Cc3ccccc3CC2C(N)=O)c1 (stereo not drawn) | 16.4µM* | 2.4% | -12.4% | 8.2µM* | -11.9% | 18.1
Cc1nc(COc2ccccc2Cl)sc1-c1ccnc(N)n1 | ? | . | 11.6% | ? | -32.3% | -61.6*
COC(=O)c1cnc(Oc2ccc(NC(=O)NC(=O)c3c(F)cccc3Cl)cc2)cc1C(F)(F)F | 3.26µM* | 6.3% | 4.3% | 4.11µM* | -20.6% | 65.0
CCC(CC)C(=O)Nc1cccc(C(=O)Nc2ccc(OC)cc2[N+](=O)[O-])c1 | -22.3% | -4.0% | -7.0% | -11.7% | -22.5% | 2.4
SMILES | DT40 TDP1 CPT | TDP1 block | TGFb inhibitor | TDP1 cell noCPT | HepG2 tox | IL-1B inflam inh
COC(=O)[C@]12CCCCC=C1N(CCC1=CCCCC1)C(=O)[C@H](CC(=O)NCc1ccc(OC)c(OC)c1)C2 | ? | . | . | ? | . | -11.8
CCOC(=O)C(=CNc1ccc(C(F)(F)F)cc1Cl)C(=O)OCC | -6.4% | 2.4% | 16.2% | ? | 8.2% | 9.1
CCC(=O)NC(c1ccc(C)cc1)c1cc([N+](=O)[O-])c2cccnc2c1O (stereo not drawn) | ? | 0.5% | ? | 20.6µM* | -9.3% | 41.8
COC(=O)c1c(C(=O)OC)c2c(-c3ccccc3)cc3cccc1n32 | ? | . | 15.4% | ? | -20.3% | 39.8
CC(=O)Nc1cc(-c2ccc(C(=O)N3CCOCC3)cc2)cn2c(-c3cccc(C(F)(F)F)c3)cnc12 | ? | . | 12.5% | 14.6µM* | -6.5% | 0.0
Cc1nn(-c2ccc(N3CCOCC3)nn2)c(C)c1CCC(=O)Nc1ccc(F)cc1 | -4.1% | 5.8% | -25.3% | 16.4µM* | -10.4% | -9.8
C=Cc1ccc(Cn2c(C(=O)O)c(CNCc3cc(Br)ccc3OC)c3ccc(C)cc32)cc1 | -5.2% | 2.8% | -21.6% | ? | 5.6% | .
O=C(Nc1ccc(Cl)c(S(=O)(=O)N2CCOCC2)c1)c1ccc(Cl)nc1 | ? | 0.5% | -6.4% | 18.4µM* | -7.9% | 28.0
CCCSc1cc(N2CCN(C)CC2)nc(-c2ccc(OC)cc2)n1 | ? | 4.7% | ? | ? | -87.6% | -56.9*
CC1=Nc2nc(N3CCCCCC3)c(C#N)c3c4c(nc(c23)N1)N(c1ccc2ccccc2c1)C(=O)C4 | ? | . | 5.2% | ? | -17.2% | -8.0
COC(=O)CSc1nc(C)cc(C)c1C#N | -4.8% | -2.4% | 12.6% | -5.5% | 6.7% | -10.7
